Holding throughout (assay): DAPPL (digital affinity profiling via proximity ligation, sequencing); 10 mM Tris-HCl pH 7.5, 50 mM NaCl, 1 mM DTT, 4% glycerol, room temperature, 30 min; GST-TFs on glutathione beads, 16-mer random dsDNA library, 0.1% formaldehyde crosslink after washing; high values mean tight binding
Common to all, as to conditions: protein: recombinant; tags: N-terminal GST; dsDNA, one strand shown

For one assay, the target named is T1, ELK1 (Homo sapiens, UniProt P19419 1-428).
T1 sequence: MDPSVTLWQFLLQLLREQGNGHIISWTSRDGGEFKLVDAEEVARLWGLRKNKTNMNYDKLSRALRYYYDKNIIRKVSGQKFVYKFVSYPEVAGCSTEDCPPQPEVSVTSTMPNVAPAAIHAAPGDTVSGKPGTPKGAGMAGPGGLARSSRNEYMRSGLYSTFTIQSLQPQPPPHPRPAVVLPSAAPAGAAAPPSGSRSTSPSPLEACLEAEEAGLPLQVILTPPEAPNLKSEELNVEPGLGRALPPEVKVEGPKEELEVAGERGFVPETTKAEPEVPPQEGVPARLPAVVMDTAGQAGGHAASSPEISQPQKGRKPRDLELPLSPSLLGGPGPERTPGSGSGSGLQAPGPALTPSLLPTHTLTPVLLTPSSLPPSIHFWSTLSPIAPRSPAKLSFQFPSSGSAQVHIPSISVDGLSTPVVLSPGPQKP
A digest of the protocol: (§1)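 GST fusions of human transcription factors were expressed in yeast and captured with glutathione beads. Once given DNA barcodes and pooled alongside a tag-only sample, they were incubated for 30 min at room temperature with 200 nmole of a random double-stranded 16-mer DNA library in Tris/NaCl/DTT/glycerol buffer, then washed, crosslinked (0.1% formaldehyde), proximity-ligated, PCR-amplified and sequenced on an Illumina NextSeq500. The binding signal of each hexamer is its read frequency for a factor divided by its frequency for the tag-only sample.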

The next assay has as its target T2, GABPA (Homo sapiens, UniProt Q06546 1-454).
T2 sequence: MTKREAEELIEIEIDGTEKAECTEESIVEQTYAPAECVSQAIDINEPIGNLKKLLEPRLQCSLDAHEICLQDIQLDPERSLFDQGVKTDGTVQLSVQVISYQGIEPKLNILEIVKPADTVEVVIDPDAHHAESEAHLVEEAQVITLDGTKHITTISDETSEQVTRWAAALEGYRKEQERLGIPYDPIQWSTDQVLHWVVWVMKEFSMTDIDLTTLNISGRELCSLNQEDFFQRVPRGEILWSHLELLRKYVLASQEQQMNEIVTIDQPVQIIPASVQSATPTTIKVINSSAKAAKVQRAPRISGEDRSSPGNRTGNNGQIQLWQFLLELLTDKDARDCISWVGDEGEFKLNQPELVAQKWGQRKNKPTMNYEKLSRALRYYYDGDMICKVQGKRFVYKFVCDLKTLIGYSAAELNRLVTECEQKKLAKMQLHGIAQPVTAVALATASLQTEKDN
Summed up: as §1

The target of the next assay is T3, ERG (Homo sapiens, UniProt P11308 1-479).
T3 sequence: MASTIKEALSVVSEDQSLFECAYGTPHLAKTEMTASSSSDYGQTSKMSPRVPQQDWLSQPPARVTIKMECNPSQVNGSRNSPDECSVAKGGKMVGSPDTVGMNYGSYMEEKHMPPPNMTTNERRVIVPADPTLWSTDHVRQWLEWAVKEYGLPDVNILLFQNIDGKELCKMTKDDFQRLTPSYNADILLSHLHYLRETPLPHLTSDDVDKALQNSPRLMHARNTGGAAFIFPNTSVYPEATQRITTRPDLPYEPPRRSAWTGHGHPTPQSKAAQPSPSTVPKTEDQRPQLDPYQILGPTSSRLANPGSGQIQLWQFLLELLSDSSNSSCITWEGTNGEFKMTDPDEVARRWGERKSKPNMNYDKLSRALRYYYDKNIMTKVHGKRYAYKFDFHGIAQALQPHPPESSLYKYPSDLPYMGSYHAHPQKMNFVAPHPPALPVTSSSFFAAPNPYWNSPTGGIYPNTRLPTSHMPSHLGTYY
A digest of the protocol: as §1

The target of another assay is ELF1 (Homo sapiens, UniProt P32519 1-619). Summed up: as §1
In another assay the target is T4, EHF (Homo sapiens, UniProt Q9NZC4 1-300).
T4 sequence: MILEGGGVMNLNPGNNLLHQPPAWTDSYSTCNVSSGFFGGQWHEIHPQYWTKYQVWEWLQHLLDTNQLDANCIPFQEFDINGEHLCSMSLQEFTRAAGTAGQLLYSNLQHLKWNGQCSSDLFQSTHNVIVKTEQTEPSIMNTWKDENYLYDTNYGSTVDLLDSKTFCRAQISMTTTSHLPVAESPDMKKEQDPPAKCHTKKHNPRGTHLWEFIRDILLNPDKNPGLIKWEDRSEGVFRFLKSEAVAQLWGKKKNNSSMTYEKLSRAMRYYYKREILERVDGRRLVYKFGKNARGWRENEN
A digest of the protocol:
as §1

In the next assay the target is SPIB (Homo sapiens, UniProt Q01892 1-262). Summed up:
as §1

The next assay deals with T5, FEV (Homo sapiens, UniProt Q99581 1-238).
T5 sequence: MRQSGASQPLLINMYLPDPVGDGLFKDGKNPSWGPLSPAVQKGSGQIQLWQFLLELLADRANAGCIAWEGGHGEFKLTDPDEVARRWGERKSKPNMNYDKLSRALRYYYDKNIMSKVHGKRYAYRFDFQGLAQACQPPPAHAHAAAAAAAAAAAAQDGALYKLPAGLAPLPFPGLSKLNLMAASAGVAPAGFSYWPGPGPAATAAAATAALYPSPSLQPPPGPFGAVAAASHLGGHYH
Summed up: as §1

The target of the next assay is ETV5 (Homo sapiens, UniProt P41161 1-510). A digest of the protocol: as §1
A further assay addresses ELF4 (Homo sapiens, UniProt Q99607 1-663). A digest of the protocol:
as §1

The target in another assay is T6, ELK4 (Homo sapiens, UniProt P28324-2 1-405).
T6 sequence: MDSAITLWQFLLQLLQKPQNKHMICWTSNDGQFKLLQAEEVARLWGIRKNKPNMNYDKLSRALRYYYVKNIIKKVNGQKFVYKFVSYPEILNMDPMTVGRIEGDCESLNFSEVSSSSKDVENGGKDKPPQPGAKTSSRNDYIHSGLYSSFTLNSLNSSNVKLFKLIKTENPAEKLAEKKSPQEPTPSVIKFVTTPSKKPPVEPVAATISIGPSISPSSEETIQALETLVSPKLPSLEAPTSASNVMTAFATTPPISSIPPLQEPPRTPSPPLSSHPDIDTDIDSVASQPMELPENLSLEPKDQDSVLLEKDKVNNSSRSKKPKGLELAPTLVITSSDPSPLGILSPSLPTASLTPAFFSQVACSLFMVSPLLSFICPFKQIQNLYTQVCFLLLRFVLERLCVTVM
Summed up:
as §1

Sequence of ETV5 (P41161 whole entry): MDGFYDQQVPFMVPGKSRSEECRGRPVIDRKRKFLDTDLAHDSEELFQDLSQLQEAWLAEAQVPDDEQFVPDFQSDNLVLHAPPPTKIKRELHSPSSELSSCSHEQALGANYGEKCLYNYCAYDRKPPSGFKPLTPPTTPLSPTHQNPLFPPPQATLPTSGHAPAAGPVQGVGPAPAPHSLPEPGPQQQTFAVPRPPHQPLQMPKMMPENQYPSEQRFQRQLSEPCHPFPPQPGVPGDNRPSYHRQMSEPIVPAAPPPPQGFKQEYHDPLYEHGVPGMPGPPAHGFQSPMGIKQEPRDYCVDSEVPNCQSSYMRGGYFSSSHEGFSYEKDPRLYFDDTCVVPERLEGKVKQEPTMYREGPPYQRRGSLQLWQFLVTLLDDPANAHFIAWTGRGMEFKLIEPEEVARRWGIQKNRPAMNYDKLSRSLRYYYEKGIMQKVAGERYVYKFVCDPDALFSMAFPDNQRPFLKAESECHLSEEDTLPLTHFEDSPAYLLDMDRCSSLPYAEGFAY
Sequence of ELF4 (Q99607 whole entry): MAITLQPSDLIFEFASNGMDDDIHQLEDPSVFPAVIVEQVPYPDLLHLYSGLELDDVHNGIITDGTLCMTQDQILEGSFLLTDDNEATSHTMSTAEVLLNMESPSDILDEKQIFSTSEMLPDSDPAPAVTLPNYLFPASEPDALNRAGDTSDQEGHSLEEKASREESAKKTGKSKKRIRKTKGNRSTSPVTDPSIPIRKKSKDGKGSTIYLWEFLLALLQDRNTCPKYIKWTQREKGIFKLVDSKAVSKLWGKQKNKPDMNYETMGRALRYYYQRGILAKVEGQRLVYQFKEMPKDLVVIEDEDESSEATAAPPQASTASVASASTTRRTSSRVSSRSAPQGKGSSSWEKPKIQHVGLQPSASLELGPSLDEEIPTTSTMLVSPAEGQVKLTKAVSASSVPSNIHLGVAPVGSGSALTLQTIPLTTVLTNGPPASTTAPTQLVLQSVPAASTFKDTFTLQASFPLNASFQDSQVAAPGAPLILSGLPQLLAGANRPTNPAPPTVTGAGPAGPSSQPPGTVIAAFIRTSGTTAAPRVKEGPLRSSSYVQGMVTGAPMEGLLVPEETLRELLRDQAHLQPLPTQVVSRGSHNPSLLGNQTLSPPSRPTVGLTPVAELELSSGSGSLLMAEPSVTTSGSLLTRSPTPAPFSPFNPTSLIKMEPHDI
Sequence of ELF1 (P32519 whole entry): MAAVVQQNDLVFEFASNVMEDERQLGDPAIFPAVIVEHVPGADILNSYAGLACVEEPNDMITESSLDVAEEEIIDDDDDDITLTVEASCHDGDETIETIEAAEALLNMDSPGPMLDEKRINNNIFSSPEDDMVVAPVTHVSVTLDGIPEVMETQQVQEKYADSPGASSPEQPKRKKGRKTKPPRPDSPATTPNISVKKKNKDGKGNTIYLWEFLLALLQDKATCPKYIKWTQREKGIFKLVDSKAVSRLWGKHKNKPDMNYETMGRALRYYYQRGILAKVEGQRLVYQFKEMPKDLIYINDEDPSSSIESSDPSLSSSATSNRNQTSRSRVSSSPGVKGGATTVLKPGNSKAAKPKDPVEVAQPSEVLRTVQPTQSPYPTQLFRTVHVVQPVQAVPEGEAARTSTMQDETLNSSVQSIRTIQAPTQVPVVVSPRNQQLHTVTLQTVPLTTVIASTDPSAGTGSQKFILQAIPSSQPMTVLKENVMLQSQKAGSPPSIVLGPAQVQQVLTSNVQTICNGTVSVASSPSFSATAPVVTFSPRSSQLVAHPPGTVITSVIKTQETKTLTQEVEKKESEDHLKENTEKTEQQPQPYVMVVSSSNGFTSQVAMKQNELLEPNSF
Sequence of SPIB (Q01892 whole entry): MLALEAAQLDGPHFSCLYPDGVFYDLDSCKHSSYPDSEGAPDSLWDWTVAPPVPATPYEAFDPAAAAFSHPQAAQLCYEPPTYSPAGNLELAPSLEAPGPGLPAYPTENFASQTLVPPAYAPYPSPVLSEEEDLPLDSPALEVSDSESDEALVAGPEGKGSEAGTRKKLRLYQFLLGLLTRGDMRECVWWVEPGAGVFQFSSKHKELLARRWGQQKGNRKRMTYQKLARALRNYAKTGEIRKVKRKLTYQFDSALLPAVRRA

Take CATTGT: the binding signal with ELK1 is 1.14 fold enrichment (6-mer frequency, TF over GST control); in the assay with GABPA, 1.19 fold enrichment (6-mer frequency, TF over GST control); with ERG, 1.12 fold enrichment (6-mer frequency, TF over GST control); with ELF1, 1.1 fold enrichment (6-mer frequency, TF over GST control); in the assay with EHF it was 1.14 fold enrichment (6-mer frequency, TF over GST control); with SPIB it was 1.04 fold enrichment (6-mer frequency, TF over GST control). The binding signal in the assay with FEV is 1.09 fold enrichment (6-mer frequency, TF over GST control); in the assay with ETV5 it was 1.19 fold enrichment (6-mer frequency, TF over GST control); with ELF4, 1.14 fold enrichment (6-mer frequency, TF over GST control); with ELK4, 1.17 fold enrichment (6-mer frequency, TF over GST control).

These data come from PMC7862700, “An all-to-all approach to the identification of sequence-specific readers for epigenetic DNA modifications on cytosine”.
